Measured values taken from PubChem BioAssay (EPA / NIEHS).
The source made the active and inactive calls. The calls were made as follows: active = hit-call score of the fitted dose curve at least 0.9, where 1 is the maximum; inactive = score below 0.9.

Columns and labels:
[1] = ATG_CRE_CIS: Attagene CIS-FACTORIAL HepG2 Assay for human cAMP Responsive Element (CRE) binding protein 3 (AID 2282926); settings: HepG2 CRE cis-reporter, Attagene multiplexed mRNA; actives raise or lower the signal
Outline: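 HepG2 cells transiently transfected with a multiplexed reporter library (CRE-driven unit among them) were dosed for 24 h. Reporter mRNA was quantified by RT-PCR, fluorescent labelling, HpaI digestion and capillary electrophoresis, with bidirectional fitting against DMSO baseline.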

[2] = biological target: CCAAT/enhancer-binding protein beta (Homo sapiens) (UniProt P17676); assay: ATG_C_EBP_CIS: Attagene CIS-FACTORIAL HepG2 Assay for human CCAAT/Enhancer Binding Protein (C/EBP) beta (AID 2282927); settings: HepG2 Attagene cis-factorial transcription factor reporter; actives raise or lower the signal
Outline: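 HepG2, transient MRTU transfection, 24 h treatment. RT-PCR plus CE fluorescence; DMSO negative control, bidirectional fit.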

[3] = ATG_CMV_CIS: Attagene CIS-FACTORIAL HepG2 Assay for human CMV (Internal Marker) (AID 2282928); settings: HepG2 CMV promoter reporter, transcription factor profiling; actives raise or lower the signal;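 also: endpoint acts as a background internal control marker rather than a target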
Outline: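 HepG2 cells transiently transfected with multiple cis-regulated reporter units; 24 h compound exposure. Reporter mRNA quantified by RT-PCR, 6-FAM primer-extension labeling, HpaI digestion and capillary electrophoresis; bidirectional fitting against DMSO baseline.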

[4] = ATG_DR4_LXR_CIS: Attagene CIS-FACTORIAL HepG2 Assay for human Liver X Receptor (LXR), DR4 submotif (AID 2282929); settings: HepG2 Attagene DR4 cis-reporter, mRNA transcription; actives raise or lower the signal
Outline: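 HepG2 cells transiently transfected with cis-promoter-driven multiplexed reporter units (DR4 element) were dosed for 24 h. Reporter mRNA was quantified by RT-PCR, fluorescent primer extension, HpaI digestion and capillary electrophoresis; bidirectional fitting versus DMSO baseline.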

[5] = biological target: Aryl hydrocarbon receptor (Homo sapiens) (UniProt P35869); assay: ATG_Ahr_CIS: Attagene CIS-FACTORIAL HepG2 Assay for human Aryl Hydrocarbon Receptor (Ahr) (AID 2282930); settings: HepG2 AhR cis-factorial reporter transcription; actives raise or lower the signal
Outline: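 Endogenous factor activity is tracked through cis-promoter reporter units transfected into HepG2 cells. Transcript levels at 24 h are read by fluorescent RT-PCR and capillary electrophoresis, with activity in either direction scored relative to DMSO.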

[6] = ATG_AP_1_CIS: Attagene CIS-FACTORIAL HepG2 Assay for human Activator Protein 1 (AP-1) (AID 2282931); settings: HepG2 Attagene cis-factorial AP-1 reporter mRNA; actives raise or lower the signal
Outline: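 HepG2 cells transiently transfected with cis-element-driven multiplex reporter units; 24 h compound exposure. Reporter mRNA quantified by RT-PCR, FAM-labelled fragments resolved by capillary electrophoresis; bidirectional fit versus DMSO baseline.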

[7] = ATG_AP_2_CIS: Attagene CIS-FACTORIAL HepG2 Assay for human Activator Protein 2 (AP-2) (AID 2282932); settings: HepG2 AP-2 cis-reporter, Attagene transcription factor profiling; actives raise or lower the signal
Outline: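 Multiplexed mRNA reporter assay in HepG2: cis-regulated units report endogenous factor activity after 24 h treatment. Fluorescence from capillary electrophoresis of RT-PCR products gives the signal, with DMSO as baseline.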

[8] = ATG_BRE_CIS: Attagene CIS-FACTORIAL HepG2 Assay for human Bone Morphogenetic Protein (BMP) Response Element (BRE) (AID 2282933); settings: HepG2 BMP response element reporter, Attagene transcription factor profiling; actives raise or lower the signal
Outline: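 Endogenous transcription factor activity at a BMP response element was monitored in transfected HepG2 cells 24 h after dosing. Fluorescent RT-PCR products were resolved by capillary electrophoresis, and activity was fitted in both directions versus DMSO.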

[9] = biological target: Retinoic acid receptor alpha (Homo sapiens) (UniProt P10276); assay: ATG_DR5_RAR_CIS: Attagene CIS-FACTORIAL HepG2 Assay for human Retinoic Acid Receptor Alpha (RARE), DR5 submotif (AID 2282934); settings: HepG2 Attagene cis-factorial RARE DR5 reporter, mRNA; actives raise or lower the signal
Outline: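 After 24 h of chemical exposure, transiently transfected HepG2 cells were lysed for total RNA; the DR5-regulated reporter transcript was quantified via RT-PCR and capillary electrophoresis, with activity fitted bidirectionally against DMSO.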

[10] = biological target: Transcription factor E2F1 (Homo sapiens) (UniProt Q01094); assay: ATG_E2F_CIS: Attagene CIS-FACTORIAL HepG2 Assay for human E2F Transcription Factor 1 (AID 2282935); settings: HepG2 Attagene cis-reporter, E2F reporter RNA transcripts; actives raise or lower the signal
Outline: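 Measures reporter transcript levels via RT-PCR with capillary electrophoresis detection in HepG2 cells harboring cis-regulated reporter units; 24 h post-dose; bidirectional curve fitting with DMSO as baseline.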

[11] = ATG_E_Box_CIS: Attagene CIS-FACTORIAL HepG2 Assay for human Enhancer Box (E-box) (AID 2282936); settings: HepG2 E-box cis-reporter transcription, actives raise or lower the signal
Outline: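 First, HepG2 cells receive multiple cis-regulated reporter constructs by transient transfection. Next, chemicals are applied for 24 h. Finally, reporter mRNA is quantified via RT-PCR and capillary electrophoresis, with DMSO as baseline.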

[12] = ATG_M_61_CIS: Attagene CIS-FACTORIAL HepG2 Assay for M61 Transcription Factor (Internal Marker) (AID 2282937); settings: HepG2 Attagene CIS-FACTORIAL M61 internal marker reporter; actives raise or lower the signal
Outline: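 HepG2 cells transiently transfected with cis-element-driven multiple reporter transcription units, dosed for 24 h. Reporter mRNA measured by RT-PCR, 6-FAM primer-extension labelling, HpaI digestion and capillary electrophoresis; bidirectional fit versus DMSO baseline.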

[13] = ATG_EGR_CIS: Attagene CIS-FACTORIAL HepG2 Assay for human Early Growth Response 1 (EGR1) (AID 2282938); settings: HepG2 Attagene CIS-FACTORIAL EGR reporter mRNA; actives raise or lower the signal
Outline: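 HepG2 cells transiently transfected with cis-promoter-driven multiplexed reporter transcription units; reporter mRNA measured 24 h after compound dosing by RT-PCR, 6-FAM primer extension, HpaI digestion and capillary electrophoresis. Bidirectional fit versus DMSO baseline.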

[14] = ATG_M_19_CIS: Attagene CIS-FACTORIAL HepG2 Assay for M19 Transcription Factor (Internal Marker) (AID 2282939); settings: HepG2 Attagene CIS-FACTORIAL M19 internal marker reporter; actives raise or lower the signal
Outline: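 Background-control endpoint from a multiplexed HepG2 reporter panel. Cells carrying cis-regulated reporter constructs are treated 24 h, then reporter transcripts are amplified, fluorescently labelled and sized by capillary electrophoresis. DMSO defines baseline.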

[15] = ATG_ERE_CIS: Attagene CIS-FACTORIAL HepG2 Assay for Estrogen Response Element (ERE) (AID 2282940); settings: HepG2 ERE cis-reporter, Attagene RNA transcript; actives raise or lower the signal
Outline: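 Cells used were human hepatoma HepG2, transfected with multiple reporter transcription units under cis-regulatory promoters. Reporter mRNA, read 24 h post-dosing via fluorescent RT-PCR products on capillary electrophoresis, was fitted bidirectionally relative to DMSO.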

[16] = ATG_Ets_CIS: Attagene CIS-FACTORIAL HepG2 Assay for human Erythroblast Transformation Specific (ETS) (AID 2282941); settings: HepG2 ETS cis-reporter transcription, actives raise or lower the signal
Outline: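 HepG2 cells transiently transfected with cis-promoter reporter transcription units were dosed for 24 h; reporter mRNA was measured by RT-PCR, 6-FAM primer extension, HpaI digestion and capillary electrophoresis, with bidirectional fitting against DMSO baseline.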

[17] = biological target: Hepatocyte nuclear factor 3-beta (Homo sapiens) (UniProt Q9Y261); assay: ATG_FoxA2_CIS: Attagene CIS-FACTORIAL HepG2 Assay for human Forkhead box A2 (FOXA2) (AID 2282942); settings: HepG2 cis-reporter transcription factor activity, 24 h; actives raise or lower the signal
Outline: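 HepG2 cells transiently transfected with multiple cis-regulated reporter transcription units, dosed for 24 h. Reporter mRNA measured by RT-PCR, 6-FAM labelling, HpaI digestion and capillary electrophoresis; bidirectional fitting against DMSO baseline.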

[18] = ATG_FoxO_CIS: Attagene CIS-FACTORIAL HepG2 Assay for human Forkhead box O (FoxO) (AID 2282943); settings: HepG2 Attagene cis-reporter, FoxO element, mRNA; actives raise or lower the signal
Outline: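 Transfected HepG2 reporter cells exposed to test chemical for 24 h; reporter RNA measured by reverse transcription, PCR and fluorescent capillary electrophoresis; curves fitted for increases and decreases against DMSO.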

[19] = ATG_GATA_CIS: Attagene CIS-FACTORIAL HepG2 Assay for human GATA Binding Protein (AID 2282944); settings: HepG2 GATA cis-element reporter, Attagene multiplex mRNA; actives raise or lower the signal
Outline: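 Endogenous transcription factor activity was captured through cis-promoter-driven reporters in transfected HepG2 cells. After 24 h exposure, reporter transcripts were quantified by RT-PCR with fluorescent capillary electrophoresis, and responses fitted both directions against DMSO.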

[20] = ATG_GLI_CIS: Attagene CIS-FACTORIAL HepG2 Assay for human Zinc Finger Protein GLI1 (AID 2282945); settings: HepG2, Attagene cis-factorial reporter mRNA, GLI element; actives raise or lower the signal
Outline: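 Transiently transfected HepG2 cells report endogenous transcription factor activity via cis-element-driven reporter units. After 24 h compound exposure, reporter mRNA was measured by RT-PCR with capillary electrophoresis; bidirectional fitting against DMSO baseline.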

Measured: outcome

Chain of Hepatocyte nuclear factor 3-beta (Homo sapiens) (Q9Y261 whole entry, looked up): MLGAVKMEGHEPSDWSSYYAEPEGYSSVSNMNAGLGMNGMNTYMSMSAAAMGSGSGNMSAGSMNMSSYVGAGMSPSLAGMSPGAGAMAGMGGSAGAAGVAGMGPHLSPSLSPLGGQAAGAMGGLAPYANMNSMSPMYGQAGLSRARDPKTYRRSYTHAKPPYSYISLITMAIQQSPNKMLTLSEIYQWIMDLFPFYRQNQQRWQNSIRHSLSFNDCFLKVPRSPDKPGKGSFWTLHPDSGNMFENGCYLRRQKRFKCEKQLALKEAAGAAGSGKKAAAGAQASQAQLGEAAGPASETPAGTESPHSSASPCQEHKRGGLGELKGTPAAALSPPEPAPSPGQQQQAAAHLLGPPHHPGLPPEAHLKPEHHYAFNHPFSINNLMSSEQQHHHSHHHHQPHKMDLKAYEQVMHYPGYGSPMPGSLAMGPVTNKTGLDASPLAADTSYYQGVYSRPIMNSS
Chain of Transcription factor E2F1 (Homo sapiens) (Q01094 whole entry, looked up): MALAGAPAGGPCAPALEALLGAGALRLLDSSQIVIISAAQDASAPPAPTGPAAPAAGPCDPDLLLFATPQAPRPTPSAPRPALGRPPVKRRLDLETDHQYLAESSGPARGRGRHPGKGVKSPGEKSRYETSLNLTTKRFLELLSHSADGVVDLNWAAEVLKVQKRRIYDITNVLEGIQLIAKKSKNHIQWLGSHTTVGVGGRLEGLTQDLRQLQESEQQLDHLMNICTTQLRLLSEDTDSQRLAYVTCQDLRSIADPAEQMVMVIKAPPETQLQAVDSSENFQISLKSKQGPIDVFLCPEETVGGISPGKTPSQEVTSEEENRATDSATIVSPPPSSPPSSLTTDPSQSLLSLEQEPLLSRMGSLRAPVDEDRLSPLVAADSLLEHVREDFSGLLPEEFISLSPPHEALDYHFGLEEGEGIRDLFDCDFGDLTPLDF
Chain of CCAAT/enhancer-binding protein beta (Homo sapiens) (P17676 whole entry, looked up): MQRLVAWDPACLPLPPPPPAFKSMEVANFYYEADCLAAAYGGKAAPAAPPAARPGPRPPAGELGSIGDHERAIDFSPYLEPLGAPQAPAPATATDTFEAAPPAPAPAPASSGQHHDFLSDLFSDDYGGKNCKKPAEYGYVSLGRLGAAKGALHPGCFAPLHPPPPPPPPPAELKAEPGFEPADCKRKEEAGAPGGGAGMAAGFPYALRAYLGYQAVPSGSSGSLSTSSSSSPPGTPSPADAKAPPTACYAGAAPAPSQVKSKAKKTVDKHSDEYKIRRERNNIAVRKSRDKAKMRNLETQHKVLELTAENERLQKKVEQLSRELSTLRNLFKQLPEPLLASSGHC
Chain of Aryl hydrocarbon receptor (Homo sapiens) (P35869 whole entry, looked up): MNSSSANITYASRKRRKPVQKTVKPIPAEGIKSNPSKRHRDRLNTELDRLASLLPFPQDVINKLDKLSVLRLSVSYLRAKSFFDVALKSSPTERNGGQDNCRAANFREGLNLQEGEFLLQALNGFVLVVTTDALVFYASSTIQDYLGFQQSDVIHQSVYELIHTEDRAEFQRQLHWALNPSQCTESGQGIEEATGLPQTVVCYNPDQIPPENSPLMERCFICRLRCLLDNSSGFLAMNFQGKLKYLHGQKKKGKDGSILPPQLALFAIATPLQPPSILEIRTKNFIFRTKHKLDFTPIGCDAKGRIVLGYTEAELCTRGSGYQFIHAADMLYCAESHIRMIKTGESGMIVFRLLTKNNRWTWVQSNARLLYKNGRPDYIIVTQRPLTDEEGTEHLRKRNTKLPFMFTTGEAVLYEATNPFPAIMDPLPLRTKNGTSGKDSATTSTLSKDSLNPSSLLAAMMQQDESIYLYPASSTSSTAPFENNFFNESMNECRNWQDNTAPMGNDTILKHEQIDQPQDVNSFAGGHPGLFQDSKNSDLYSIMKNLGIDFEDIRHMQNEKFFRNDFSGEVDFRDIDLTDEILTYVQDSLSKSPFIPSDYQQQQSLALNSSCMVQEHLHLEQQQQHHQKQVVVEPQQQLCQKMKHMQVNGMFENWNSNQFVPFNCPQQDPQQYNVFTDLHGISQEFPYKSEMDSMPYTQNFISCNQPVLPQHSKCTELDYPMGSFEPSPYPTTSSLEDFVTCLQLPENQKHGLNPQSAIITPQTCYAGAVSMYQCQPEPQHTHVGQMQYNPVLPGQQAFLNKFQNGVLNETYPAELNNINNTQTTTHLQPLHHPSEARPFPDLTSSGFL
Chain of Retinoic acid receptor alpha (Homo sapiens) (P10276 whole entry, looked up): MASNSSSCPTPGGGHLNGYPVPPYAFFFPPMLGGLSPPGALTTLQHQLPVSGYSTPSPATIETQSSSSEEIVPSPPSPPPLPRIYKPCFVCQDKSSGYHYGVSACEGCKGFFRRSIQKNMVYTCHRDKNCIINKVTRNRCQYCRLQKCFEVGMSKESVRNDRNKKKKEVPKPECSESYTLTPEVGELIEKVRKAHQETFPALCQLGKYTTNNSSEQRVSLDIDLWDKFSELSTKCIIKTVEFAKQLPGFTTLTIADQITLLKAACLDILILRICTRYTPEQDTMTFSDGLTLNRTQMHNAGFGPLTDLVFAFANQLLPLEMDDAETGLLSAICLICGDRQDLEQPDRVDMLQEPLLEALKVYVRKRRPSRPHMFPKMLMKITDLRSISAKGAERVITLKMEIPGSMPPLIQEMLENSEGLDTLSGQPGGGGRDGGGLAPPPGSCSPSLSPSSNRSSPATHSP

O=C(O)Cc1c(Cl)ccc(Cl)c1Cl
inactive: all assays above

O=C1CCC(=O)N1Cl
inactive: all assays above

FC(F)=C(F)OC(F)(F)C(F)(F)C(F)(F)F
inactive: all assays above

O=C(O)CCCC[C@@H]1SC[C@@H]2NC(=O)N[C@@H]21
inactive: all assays above
